Hits are enriched below; roughly 2.1% of the tested compounds scored in any of these assays.
Ba/F3 V617F tox = loss of viability in JAK2V617F-driven Ba/F3 cells; hit rate 1.1% among 220,000; AID 1446; Ba/F3 EpoR-JAK2V617F viability, ATP luminescence; inhibition, % at 5.6 µM;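 active = inhibition above the campaign mean plus 3 SD over all tested compounds, cut at about 24% in these data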;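 also: cytokine-independent growth of Ba/F3 cells driven by EpoR plus mutant JAK2; 0% = DMSO-treated cells and 100% = JAK inhibitor I control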
KLF5 inhibitor = suppresses KLF5 promoter-driven expression; hit rate 0.23% among 290,000; DLD-1 KLF5 promoter-luciferase reporter, luminescence; inhibition, % at 5 µM;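 active = inhibition above a per-plate limit of that plate's mean compound inhibition plus 3 SD, cut at about 60% in these data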;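 also: 0% = DMSO wells and 100% = LY294002 at 200 µM; higher means less KLF5 promoter-driven luciferase light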
aSyn UTR inh = MLPCN primary screen, SNCA 5' untranslated region; alpha-synuclein 5'UTR reporter, inhibitor activity; inhibition, % (tested at 7.5 µM); hit rate 0.82% among 300,000; in the data active = inhibition above about 60%;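 also: H4 neuroglioblastoma cells stably carrying SNCA 5'UTR luciferase fusion; 0% = DMSO wells and 100% = positive control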
APP 5UTR inh = APP translation inhibition | SH-SY5Y APP 5'UTR-luciferase reporter, luminescence | inhibition, % at 2 µM | hit rate 0.82% among 190,000 | AID 1285;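 active = inhibition above a set limit, derived from the sample mean plus 3 SD, cut at about 45% in these data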
BaF3 parental = parental Ba/F3 viability inhibition as JAK2V617F counter-screen | CellTiter-Glo ATP luminescence | inhibition, % at 5.6 µM | hit rate 1.1% among 220,000 | AID 1486;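 active = inhibition above a per-campaign cutoff, the mean inhibition of all tested compounds plus 3 SD, cut at about 27% in these data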;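 also: 0% = DMSO wells and 100% = JAK Inhibitor I control wells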
IEC-6 tox-1 = counter-screen for KLF5 inhibitors: cytotoxicity in IEC-6 cells; IEC-6 cytotoxicity, luminescence viability; inhibition, % at 5 µM; hit rate 0.78% among 290,000; AID 1825; in the data active = inhibition above about 22%;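 also: 0% = plate median of test compound wells and 100% = cytotoxic reference compound wells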
KLF5 confirm = KLF5 inhibition, confirmation assay | shares compounds with KLF5 inhibitor | DLD-1 KLF5 promoter firefly luciferase reporter, luminescence | inhibition, % at 4 µM | hit rate 79% among 610 | AID 1834;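 active = inhibition above a set limit taken from the earlier primary screen, cut at about 63% in these data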;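 also: 0% = DMSO wells and 100% = LY294002 at 200 µM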
IEC-6 tox-2 = rat IEC-6 cytotoxicity, KLF5 inhibitor counter-screen. shares compounds with KLF5 inhibitor. IEC-6 rat intestinal cells, viability luminescence. inhibition, % at 4 µM. hit rate 56% among 610. AID 1905; in the data active = inhibition above about 23%;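 also: cells exposed to compounds for 48 hours before viability read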
* = called active by the depositor; / = no result given.

SMILES	Ba/F3 V617F tox	KLF5 inhibitor	aSyn UTR inh	APP 5UTR inh	BaF3 parental	IEC-6 tox-1	KLF5 confirm	IEC-6 tox-2
Cc1cc(/C=N/Nc2nc(N)ncc2[N+](=O)[O-])c(C)n1-c1ccccc1F	3	78*	73*	/	0	5	94*	12
CCCC(=O)NC(c1ccc(Cl)cc1Cl)c1ccc2cccnc2c1O (stereo unspecified)	/	82*	64*	/	/	19	82*	53*
COc1ccc(OC)c(C2C3=C(COC3=O)Nc3cc4c(cc32)OCO4)c1 (stereo unspecified)	96*	88*	89*	95*	91*	94*	92*	82*
Nc1ccc(-c2nc3ccccc3s2)cn1	/	-111	-110	/	/	-4	/	/
CC(C)(C)c1ccc(-c2noc(CCC(=O)NCc3ccco3)n2)cc1	-3	62*	77*	68*	26	-1	65*	11
CN(C)c1ccc(/C=C/c2nc3ccccc3c(=O)[nH]2)cc1	/	99*	87*	/	/	20	94*	2
COc1ccc2[nH]c(C(=O)N/N=C/c3ccc(O)cc3O)cc2c1	/	84*	53	/	/	18	83*	32*
NC(=O)Cn1c(=O)n(C2CCCCC2)c(=O)c2c3c(sc21)CCCCC3	-1	-4	5	-9	3	-4	/	/
CCOc1ccc(NC(=O)c2ccccn2)cc1	6	79*	104*	-116	12	7	50	11
COc1ccc(S(=O)(=O)Nc2cccc(-c3ccc4nncn4n3)c2)cc1F	81*	70*	15	63*	79*	59*	81*	34*
CCCCN1C=CC(=C2C(=O)c3ccccc3C2=O)C=C1	21	95*	98*	58*	22	19	56	8
CN1CCN(S(=O)(=O)c2ccc(NC(=O)c3ccc(F)cc3Cl)cc2)CC1	/	-34	-7	/	/	-4	/	/
Cc1ccccc1NC(=O)c1cccc(NC(=O)c2ccco2)c1	/	-7	-15	/	/	0	/	/
Cc1oc2c(c(=O)c1C)C(=O)CC(c1ccccc1)C2 (stereo unspecified)	-2	-30	9	6	5	1	/	/
Oc1ccc(-c2nc(-c3ccc(O)c(O)c3)cs2)cc1	88*	69*	36	94*	81*	-1	48	-1
CN(Cc1ccccc1)C(=O)CCC1CCN(C(=O)CCC(F)(F)F)CC1	/	-81	-49	/	/	-11	/	/
COc1cc(/C=C/[N+](=O)[O-])ccc1OCc1cccc(C(=O)O)c1	1	71*	97*	58*	8	-7	67*	-6
COc1ccccc1-c1nnc2sc(-c3cnccn3)nn12	2	-20	10	0	6	1	/	/
Oc1ccc(/C=C/c2ccc3ccccc3n2)cc1	68*	78*	90*	-55	39*	26*	51	15
Cc1ccc(C)c(N2CCN(S(=O)(=O)c3ccc4c(c3)NC(=O)CS4)CC2)c1	/	16	2	/	/	0	/	/
O=Cc1cccc2ccc3cccc(C(=O)O)c3c12	/	/	2	/	/	/	/	/
CCN(CC)c1ccc(CN2CCC(C(=O)NCc3ccc(C)cc3)CC2)cc1	-2	-43	-31	-10	5	0	/	/
CC1=NN(c2nc3ccccc3[nH]2)C(=O)C1Cc1ccccc1 (stereo unspecified)	97*	63*	26	/	81*	-16	81*	12
CCOC(=O)c1sc2ncn(C(C)C(=O)OC)c(=O)c2c1C (stereo unspecified)	-4	1	-1	-14	1	2	/	/
O=c1nc(Nc2ccc(Br)cc2)sc2ccc([N+](=O)[O-])cc12	-2	-42	-27	/	-5	2	/	/
COc1ccc(C(=O)N/N=C/c2cc(Br)ccc2O)cc1OC	16	68*	44	/	0	4	92*	-3
O=C1CCC(C(=O)Nc2cccc(Br)c2)N1 (stereo unspecified)	/	-15	20	/	/	-4	/	/
